The panel holds about 83,000 compounds, 20% with a hit somewhere; the sample as a whole holds those more often.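 Cells were grown in 96-well plates and exposed to the test compound at a single concentration for 48 hours; results are reported as percent growth, with values below 10 considered active.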 The source made the active and inactive calls.
Tests used:
Assay in all cases: NCI-60 one-dose screen, 48 h (100 = growth as untreated, 0 = no growth, -100 = all killed)
Details in all cases: 10 µM unless noted
[1] = system: NCI-H23 lung
[2] = system: NCI-H226 lung
[3] = system: NCI-H322M lung
[4] = system: HOP-62 NSCLC
[5] = system: NCI-H460 lung
[6] = system: HOP-92 NSCLC
[7] = system: NCI-H522 lung
[8] = system: A549/ATCC NSCLC
[9] = system: 786-0 renal
[10] = system: COLO 205 colon

Measured: growth

CCCS(=O)(=O)c1nc(NC2CC2)cc(-c2ccc3c(ccn3C3CC(C)(C)NC(C)(C)C3)c2)n1
active: [2] -63% | [4] 7.4% | [5] -74.1% | [7] -64.1% | [8] -61.4% | [9] -87.3% | [10] -48.8%
inactive: [1] 10% | [3] 32.5% | [6] 87.6%

CCCCC(N)(C(=O)O)C1CCCC1 (stereo not given)
inactive: [1] 106% | [2] 101% | [3] 101% | [4] 112% | [5] 107% | [6] 102% | [7] 102% | [8] 94.4% | [9] 96% | [10] 123%

COc1cc(-c2n[nH]nc2-c2ccc3c(c2)OCCO3)cc(OC)c1OC
inactive: [1] 22.8% | [2] 75.7% | [3] 51.4% | [6] 24.3% | [8] 16.5% | [9] 20.9%
active: [4] 8.87% | [5] 2.69% | [7] -44.5% | [10] -85.7%

c1cc(-c2ccc3c(c2)OCO3)n2nccc2n1
inactive: [1] 104% | [2] 83% | [3] 99.3% | [4] 108% | [5] 101% | [6] 83.9% | [7] 89.7% | [8] 99.2% | [9] 101% | [10] 113%

CCN1C(=S)N(CC)C2Nn3c(s/c(=C4\C(=O)N(C)c5ccccc54)c3=O)=NC21 (stereo not given)
inactive: [1] 44.9% | [2] 88.6% | [3] 73.1% | [4] 52.3% | [5] 29% | [6] 76.1% | [7] 32.3% | [8] 50.3% | [9] 56.2% | [10] 30.8%

COc1ccc(-c2nc(-c3nc4ccc(F)cc4[nH]3)cc3c2[nH]c2ccccc23)cc1
inactive: [1] 53.3% | [2] 70.6% | [3] 19% | [4] 48.7% | [5] 10.5% | [6] 31.8% | [7] 44.4% | [8] 14.3% | [9] 63.2% | [10] 44.1%

CCN(CC)S(=O)(=O)c1ccc2[nH]c(=O)cc(C(=O)Nc3ccc(OC)cc3OC)c2c1
inactive: [1] 97.8% | [2] 100% | [3] 116% | [4] 105% | [5] 123% | [6] 77.8% | [7] 105% | [8] 110% | [9] 107% | [10] 110%

NS(=O)(=O)c1ccc(CN2C(=O)c3cccc4cccc(c34)C2=O)cc1
inactive: [1] 107% | [2] 86.1% | [3] 93% | [4] 81.8% | [5] 110% | [6] 82.7% | [7] 89.9% | [8] 92.1% | [9] 99.2% | [10] 99.4%

CCCCCC(=O)OCc1ccccc1
inactive: [1] 102% | [2] 103% | [3] 102% | [4] 97% | [5] 109% | [6] 96.3% | [7] 85.7% | [8] 106% | [9] 96.9% | [10] 106%

O=C(CNC1CCCCC1)Nc1ccc(-c2nc3ccccc3s2)cc1
inactive: [1] 76.2% | [2] 80.3% | [3] 91.7% | [4] 85.2% | [5] 91.3% | [6] 48.8% | [7] 95.5% | [8] 88% | [9] 70.6% | [10] 95.4%

CC(CCc1ccccc1)NC(=O)c1n[nH]c(=O)c2ccccc12 (stereo not given)
inactive: [1] 116% | [2] 103% | [3] 89.7% | [4] 92.1% | [5] 110% | [6] 61.2% | [7] 82.4% | [8] 95.8% | [9] 107% | [10] 115%

Cc1cc(C(=O)O)c(N)c(C)n1
inactive: [1] 100% | [2] 118% | [3] 106% | [4] 106% | [5] 108% | [6] 93.2% | [7] 107% | [8] 108% | [9] 104% | [10] 119%

C[N+](C)(C)c1ccc(CC2c3ccccc3-c3ccccc32)cc1
inactive: [1] 78.5% | [2] 82.2% | [3] 87.8% | [4] 38.9% | [5] 87.3% | [6] 28.8% | [7] 59.9% | [8] 62% | [9] 73.9% | [10] 59.8%

COc1cc(NC(=O)CSc2nc3ccc(C)cc3c(=O)n2-c2ccccc2)cc(OC)c1OC
inactive: [1] 84.1% | [2] 82.6% | [3] 101% | [4] 91.2% | [5] 101% | [6] 49.5% | [7] 68.7% | [8] 83.9% | [9] 89.4% | [10] 111%

COc1cccc2cc(-c3cc4ccccc4[nH]3)/c(=N/C(=S)Nc3ccccc3)oc12
active: [6] 5.47%
inactive: [1] 61.8% | [2] 69.9% | [3] 84% | [4] 18.5% | [5] 69.3% | [7] 88.1% | [8] 91.4% | [9] 59.4% | [10] 98.1%

COc1cc(Cn2c(SCC(=O)Nc3cc(OC)c(OC)c(OC)c3)nc3ccccc3c2=O)cc(OC)c1OC
inactive: [1] 77.1% | [2] 57.7% | [3] 82.1% | [4] 42.8% | [5] 57.8% | [6] 39.8% | [7] 34% | [8] 62.9% | [9] 73.6% | [10] 109%

O=[N+]([O-])c1c(S(=O)(=O)O)cc2cc(S(=O)(=O)O)ccc2c1[N+](=O)[O-]
inactive: [1] 90.6% | [2] 108% | [3] 92.6% | [4] 109% | [5] 105% | [6] 103% | [7] 86.1% | [8] 98.9% | [9] 103% | [10] 117%

O=C(O)C(Cc1ccccc1)N1C(=O)/C(=C/C(Cl)=C/c2ccc([N+](=O)[O-])cc2)SC1=S (stereo not given)
inactive: [1] 16.1% | [2] 71.2% | [3] 70.9% | [4] 47.7% | [5] 50.1% | [6] 20% | [8] 81.2% | [10] 17.4%
active: [7] 0.83% | [9] -31.6%

COc1cc(C2C=C(C)N=C3SC=C(C)N32)cc(OC)c1OC (stereo not given)
inactive: [3] 13.6%
active: [1] -27.7% | [2] 2.75% | [4] -62.1% | [5] -39% | [6] -32.4% | [7] -87.1% | [8] -19.2% | [9] -69% | [10] -75.9%

CCCC(C(=O)OCC)C(C)OC(=O)OCC (stereo not given)
inactive: [1] 100% | [2] 101% | [3] 100% | [4] 93.3% | [5] 113% | [6] 90.2% | [7] 86.1% | [8] 104% | [9] 99.5% | [10] 103%

CC(C)(C)OC(=O)N1C/C(=C\c2cccs2)C(=O)/C(=C/c2cccs2)C1
inactive: [1] 96.3% | [2] 93.1% | [3] 94.3% | [4] 89% | [5] 105% | [6] 82.2% | [7] 79.5% | [8] 86.9% | [9] 81.4% | [10] 117%

COc1ccc(C2CC(=O)Nc3c2c(C)nn3-c2nc3ccccc3[nH]2)cc1OC (stereo not given)
inactive: [1] 48.7% | [2] 58.7% | [3] 75.9% | [4] 67.8% | [5] 63.7% | [6] 89.3% | [7] 98.2% | [8] 61.1% | [9] 87.5% | [10] 106%

Cc1cc(C(=O)CSc2nc3ccccc3c(=O)[nH]2)c(C)n1C
inactive: [1] 97.7% | [2] 97.8% | [3] 100% | [4] 93.5% | [5] 113% | [6] 73.1% | [7] 98.9% | [8] 43.2% | [9] 91.9% | [10] 109%

COc1ccc2c(c1)C(=O)/C(=C/c1ccc(O)cc1)O2
inactive: [1] 93.9% | [2] 78.2% | [3] 86.6% | [4] 90.8% | [5] 91.2% | [8] 91.8% | [9] 101% | [10] 24.8%
active: [6] -40% | [7] -97.9%

COc1cccc(-c2nc3sccn3c2-c2ccnc(NCCNS(=O)(=O)c3ccccc3)n2)c1
inactive: [1] 65.8% | [2] 43.1% | [3] 81.7% | [4] 114% | [5] 62.4% | [6] 62.6% | [7] 49.5% | [8] 64.8% | [9] 56.7% | [10] 34.1%

CC/C=C\C[C@H](O)C/C=C1/C(=O)C(Cl)=C[C@@H]1C/C=C\CCCC(=O)O
inactive: [1] 70.2% | [2] 89.6% | [3] 94.5% | [4] 96.8% | [5] 97.7% | [6] 98.3% | [8] 100% | [9] 75.2% | [10] 47.6%
active: [7] -68.1%

Cc1oc2nc[nH]c(=O)c2c1C(=O)/C=C/c1ccc(Cl)cc1
active: [4] 6.15% | [6] -4.23%
inactive: [1] 39.7% | [2] 94% | [3] 45.2% | [5] 21% | [7] 17.5% | [8] 31.7% | [9] 29.7% | [10] 70.8%

CN(C)C/C=C/C(=O)Nc1cc2c(Nc3cccc(Cl)c3F)ncnc2cc1OCCOC(F)F
inactive: [1] 60.9% | [2] 40.3% | [4] 39.3% | [5] 67.4% | [8] 25.2% | [9] 18.5% | [10] 56.7%
active: [3] 7.68% | [6] -29% | [7] -19.2%
